PLAP activator: activates human placental alkaline phosphatase | P05187 | purified PLAP enzyme, luminescent substrate read-out; active compounds read high | activation fold at 20 µM | actives 1.2% (n = 96,000) | AID 696; in the data active = activation fold above about 2
PostGolgi yeast: growth inhibition of a yeast mutant, post-Golgi transport screen | inhibition, % at 10 µM | actives 0.9% (n = 98,000) | post-Golgi transport phenotypic cell assay;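 note: yeast cells grown in 1536-well plates; yeast grown about 18 h at 30C before absorbance read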
hDAT+cocaine: human DAT dopamine uptake with cocaine, either direction; Q01959; LLC-PK1 hDAT cells, [14C]-dopamine uptake with cocaine IC80; actives deviate in either direction; B-score at 10 µM; actives 1.3% (n = 110,000); AID 449768;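 active = Z score or B-score, a plate-position-corrected score, falls beyond the plate's 99.7% confidence bounds, in either direction; inactive = both scores lie inside the 99.7% bounds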;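 note: scored against the spread of the other compound wells on the same plate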
D1 allo mod: allosterically modulates the human D1 dopamine receptor. HEK293 D1, CRE-luciferase, dopamine EC30 potentiation; actives deviate in either direction. B-score at 10 µM. actives 5.9% (n = 58,000);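 active = luminescence count or its row- and column-corrected plate score outside the 99.7% band of the plate's sample wells, on either side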
Target sequence (P21728 whole entry, looked up): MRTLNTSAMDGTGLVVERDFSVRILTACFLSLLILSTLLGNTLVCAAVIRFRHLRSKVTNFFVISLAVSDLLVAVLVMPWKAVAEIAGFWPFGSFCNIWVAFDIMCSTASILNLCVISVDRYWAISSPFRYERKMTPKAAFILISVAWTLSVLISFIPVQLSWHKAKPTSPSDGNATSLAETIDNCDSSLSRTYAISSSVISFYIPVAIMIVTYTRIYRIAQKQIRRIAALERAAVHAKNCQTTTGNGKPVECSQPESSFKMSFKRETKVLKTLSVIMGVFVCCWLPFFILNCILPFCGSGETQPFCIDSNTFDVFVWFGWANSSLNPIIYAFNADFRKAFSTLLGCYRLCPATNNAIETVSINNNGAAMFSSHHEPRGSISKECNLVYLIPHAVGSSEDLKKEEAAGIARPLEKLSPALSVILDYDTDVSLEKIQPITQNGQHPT
PostGolgi ctrl: yeast control strain growth, post-Golgi counter-screen. efflux-deficient yeast background strain, growth absorbance A615, 16 h. inhibition, % at 10 µM. actives 5% (n = 98,000). AID 738
Cav32 inh: inhibitors of human Cav3.2 T-type calcium channel | Cav3.2-expressing cells, Fluo-4 calcium fluorescence FDSS; active compounds read low | O95180 | AID 449739 | actives 4% (n = 100,000) | B-score at 10 µM;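 active = single-dose well whose peak fluorescence ratio is a statistical outlier from its plate by either plate-standardised score or position-corrected B-score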
D1 mod confirm: D1 receptor (human) allosteric modulation, confirmed; shares compounds with D1 allo mod; HEK293 D1 CRE-luciferase, dopamine EC30 potentiation; active compounds read high; luminescence at 10 µM; actives 88% (n = 2,200); AID 642;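 active = luminescence in either of two replicates above the same-plate mean plus 3 SD of the low-dose dopamine control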
D1 no dopamine: activates D1 CRE-luciferase signal without dopamine present; shares compounds with D1 allo mod; actives 0.8% (n = 1,900); HEK293 D1 CRE-luciferase, luminescence, no dopamine; active compounds read high; luminescence at 10 µM; in the data active = luminescence above about 3900
Isoprot counter: isoproterenol response counter-screen activity for D1 modulators; shares compounds with D1 allo mod; HEK293 D1 CRE-luciferase, isoproterenol EC30 counter-screen; calls only at 10 µM; actives 63% (n = 2,200); AID 647;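 active = luminescence in either replicate above plate mean of wells with a partly effective reference agonist dose plus 3 SD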;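 note: isoproterenol raises cAMP through native beta-adrenoceptor Gs so signal bypasses D1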
* = called active by the depositor. An excerpt weighted towards active compounds, which were near 12% of everything screened. Cut-off read from the data, not from the text of the source, unless noted: active = inhibition above about 30%; inactive = the rest.

`Cn1c(N2CCCC2)nc2c1c(=O)n(Cc1ccc(F)cc1)c(=O)n2C` gave PLAP activator 1.1, PostGolgi yeast -0.3, hDAT+cocaine 0.665, D1 allo mod 4.46*, PostGolgi ctrl 10.8, Cav32 inh -0.0238, D1 mod confirm 12452*, D1 no dopamine 1616 and Isoprot counter active.
`C#CCNC(=O)C1=C[C@H](c2ccc(Br)cc2)C[C@H](OCc2ccc(CO)cc2)O1` gave hDAT+cocaine 0.215 and Cav32 inh -0.121.
`O=C(COc1ccc(Cl)cc1)N1CCCCC1` gave PLAP activator 0.8, PostGolgi yeast 1.1, hDAT+cocaine -0.139, PostGolgi ctrl 12.6 and Cav32 inh -0.332.
Screening Cn1cc(C[C@H](NC(=O)OC(C)(C)C)C(=O)N[C@@H](CO)Cc2ccccc2)c2ccccc21 returned hDAT+cocaine 0.299 and Cav32 inh -1.09.
Screening CC1CCN(c2nc(-c3ccncc3)nc3ccccc23)CC1 returned PLAP activator 1, PostGolgi yeast 104.9*, hDAT+cocaine 0.93, D1 allo mod 3.89*, PostGolgi ctrl 94.7*, Cav32 inh -1.92, D1 mod confirm 9916*, D1 no dopamine 1776 and Isoprot counter active.
CC(C)Nc1nc(NC(C)C)nc(Oc2ccc(/C=N/O)cc2)n1 was read as PostGolgi yeast -0.2, hDAT+cocaine 0.418, D1 allo mod 5.32*, PostGolgi ctrl 20.6, D1 mod confirm 6456* and Isoprot counter inactive.
Screening O=C(CCCn1c(=O)[nH]c2cc(Cl)ccc2c1=O)NC1CCCCCC1 returned PLAP activator 0.8, PostGolgi yeast -3.8, hDAT+cocaine -0.61, PostGolgi ctrl -6.8 and Cav32 inh 2.67.
For COc1ccc(S(=O)(=O)N2CCN(CC(=O)Nc3cc(C(F)(F)F)ccc3Cl)CC2)cc1 the results were PLAP activator 0.9, PostGolgi yeast 9.3, hDAT+cocaine -0.0501, PostGolgi ctrl 21.5 and Cav32 inh 1.28.
For C=CCn1c(COc2cccc3ccc(C)nc23)nnc1SCC(N)=O the results were PLAP activator 1.3, PostGolgi yeast -4.3, hDAT+cocaine 0.883, PostGolgi ctrl 3.8 and Cav32 inh 0.325.
For c1ccn2c(SCc3cn4ccsc4n3)nnc2c1 the results were PLAP activator 1, PostGolgi yeast 9.6, hDAT+cocaine 0.264, D1 allo mod -1.96, PostGolgi ctrl 9.1 and Cav32 inh 0.549.
`N#Cc1nc(Cc2ccccc2)oc1NCc1ccccc1Cl` gave PLAP activator 1.1, PostGolgi yeast 17.2, D1 allo mod 11.7*, PostGolgi ctrl 46.0*, D1 mod confirm 11100*, D1 no dopamine 1556 and Isoprot counter active.
COc1ccc(Cc2nnc(NC(=O)Cc3cccs3)s2)cc1OC was read as PostGolgi yeast -3.0, hDAT+cocaine 0.0222, D1 allo mod 17.4*, PostGolgi ctrl -2.1, Cav32 inh 0.107, D1 mod confirm 27116*, D1 no dopamine 1544 and Isoprot counter active.
For CCOC(=O)c1oc2ccc(Br)cc2c1NC(=O)CN1CCN(C)CC1 the results were PLAP activator 1.7, PostGolgi yeast 2.9, hDAT+cocaine 1.44, D1 allo mod 5.74*, PostGolgi ctrl -2.4, Cav32 inh 1.87, D1 mod confirm 5896*, D1 no dopamine 1096 and Isoprot counter inactive.
COc1ccc(C(=O)Nc2nnc(Cc3cccs3)s2)cc1OC was read as PLAP activator 1, PostGolgi yeast -5.7, hDAT+cocaine -0.00609, D1 allo mod 3.05*, PostGolgi ctrl 6.3, Cav32 inh 0.162, D1 mod confirm 9388*, D1 no dopamine 1740 and Isoprot counter inactive.
